Results on six compounds are retold here after PubChem BioAssay AID602383 (National Center for Advancing Translational Sciences (NCATS), 2012).

Calls of active or inactive are those of the source. Calls follow the shape of the dose curve; as a rule, active = well fitted curve in the direction sought with a large enough effect; inactive = no such curve, though single readings can be large or run the other way.

For the test, the target named is Pyruvate kinase PKM (Homo sapiens) (UniProt P14618). Description: qHTS for Activators of Human Muscle Isoform 2 Pyruvate Kinase: Muscle Isoform 1 Assay. The settings on record: purified hPK-M1, ATP generation, Kinase-Glo luminescence, 1 h; series mostly up to 58.2 µM. As for the experimental part: Human pyruvate kinase muscle isoform 1 (hPK-M1) enzyme was supplied as a highly purified (>95% pure) preparation from Harvard Medical School and assayed for its ability to generate ATP from ADP using phosphoenolpyruvate (PEP) as a substrate. ATP generation was detected in a coupled reaction by luciferase-mediated luminescence, an ATP-dependent process. Pyruvate kinase substrates, PEP and ADP, were present in the assay at Km and approximately 10-fold below Km respectively. The enzyme was assayed at an intermediate level of activity to screen for both inhibitors and activators. NIH Chemical Genomics Center [NCGC] NIH Molecular Libraries Probe Centers Network [MLPCN] MLPCN Grant: MH085679 Assay Submitter (PI): Matthew G. Vander Heiden, Harvard Medical School
Pyruvate kinase PKM (Homo sapiens), sequence (P14618 whole entry, looked up, canonical isoform): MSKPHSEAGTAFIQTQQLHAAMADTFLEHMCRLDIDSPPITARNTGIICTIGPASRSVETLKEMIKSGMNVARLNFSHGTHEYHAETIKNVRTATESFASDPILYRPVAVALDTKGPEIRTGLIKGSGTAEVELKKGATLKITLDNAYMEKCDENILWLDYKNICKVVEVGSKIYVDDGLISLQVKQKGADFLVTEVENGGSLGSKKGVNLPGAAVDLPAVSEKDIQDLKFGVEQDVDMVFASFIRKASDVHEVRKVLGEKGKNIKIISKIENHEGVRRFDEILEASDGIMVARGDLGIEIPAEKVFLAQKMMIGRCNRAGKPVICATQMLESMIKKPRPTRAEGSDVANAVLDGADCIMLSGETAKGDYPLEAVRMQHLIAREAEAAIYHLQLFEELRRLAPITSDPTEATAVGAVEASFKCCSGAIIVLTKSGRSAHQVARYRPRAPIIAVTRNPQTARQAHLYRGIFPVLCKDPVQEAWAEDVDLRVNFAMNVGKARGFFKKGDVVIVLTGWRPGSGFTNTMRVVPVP
Three uL of substrate mix (at r.t.) in assay buffer (50 mM Imidazole pH7.2, 50 mM KCl, 7 mM MgCl2, 0.01% Tween 20, 0.05% BSA) was dispensed into white solid bottom 1,536 well microtiter plates so that the final concentrations of substrates in the assay were 0.1 mM ADP and 0.5 mM PEP. 23 nL of compound were delivered by a pin tool and 1 uL of enzyme mix (final concentration of 1 nM) in assay buffer (4 degree Celsius) was added. Plates were incubated at room temperature for 1 hour. Two uL of detection mix (Kinase-Glo, Promega; at 4 degree Celsius protected from light) was added and luminescence read by a ViewLux (Perkin Elmer) at 1 second exposure/plate. Data were normalized to the uninhibited (row 31). Additionally, a no enzyme and 5-fold enzyme control was dispensed in row 32, split equally between the two conditions.
For the compound `Cc1cc2c(s1)c1cnn(Cc3cc(F)ccc3F)c(=O)c1n2C`, the compound was called inactive. In the case of `COc1cccc(Cn2ncc3c4sc(S(C)=O)cc4n(C)c3c2=O)c1` (stereo unspecified) it was “inactive”; in that of `Cc1cc2c(s1)c1cnn(Cc3c(Cl)ccc(C)c3F)c(=O)c1n2C`, “inactive”; in that of `Cc1cc2c(s1)c1cnn(Cc3cc(F)c(F)cc3F)c(=O)c1n2C`, “inactive”.

In the case of `Cc1cc2c(s1)c1cnn(Cc3ccc(F)cc3F)c(=O)c1n2C`, the outcome was inactive. Turning to `Cn1c2cc(S(C)=O)sc2c2cnn(Cc3cccc(N)c3)c(=O)c21` (stereo unspecified), the outcome was inactive.
